Compound activity deposited in PubChem BioAssay by National Center for Advancing Translational Sciences (NCATS).
MCF10A rereplic – A quantitative high throughput screen for small molecules that induce DNA re-replication in MCF 10a normal breast cells | MCF 10A DNA re-replication, Hoechst nuclear intensity, 48 h | Potency, µM (titrated, usually from 46.1 µM), without a hit: at the top dose activity, positive = re-replication, actives largely listed as activators | actives 2.9% (n = 350,000); note: potency is the fitted concentration of half-maximal effect; % of control where 0% means no effect; nearly all actives have a fitted effect of over 50% in size
Gal4-VP16 FLuc – VP16 counterscreen qHTS for inhibitors of ROR gamma transcriptional activity. Drosophila S2 Gal4-VP16 UAS-luciferase, luminescence, 20 h. Potency, µM (series often up to 53.6 µM), for inactives: at the top dose activity, negative = inhibition, usual class: inhibitors. actives 3.5% (n = 310,000). AID 2546, 2010;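 note: Gal4-VP16 expression switched on by copper sulfate through the metallothionein promoter; potency is the fitted concentration of half-maximal effect; % is set by controls: 0 for no effect and ±100 for the full control effect; nearly all actives have a fitted effect of over 50% in size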
Giardia killer – Small Molecules that selectively kill Giardia lamblia: qHTS. Giardia lamblia trophozoite viability. activity change, % at 7.66 µM, hits read low. actives 0.15% (n = 340,000). AID 540267, 2011; in the data active = activity change below about -80%; inconclusive = between about -30% and that limit;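 note: parasites exposed to compound for two days anaerobically before the ATP read; % is set by controls: 0 for no effect and ±100 for the full control effect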
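Compounds were tested on trophozoites seeded at 100 cells/well and held 48 hrs at 37 deg C anaerobically. An ATP-based luminescent kit measured the remaining live cells.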
RORgamma inh – qHTS for inhibitors of ROR gamma transcriptional activity. Nuclear receptor ROR-gamma (Mus musculus), P51450. Drosophila S2 Gal4-RORgamma UAS-luciferase reporter, 20 h. Potency, µM (titrated, usually from 53.6 µM), for inactives: top-dose activity change, negative = inhibition, usual class: inhibitors. actives 5.4% (n = 310,000). AID 2551, 2010; note: potency is the fitted concentration of half-maximal effect; % is set by controls: 0 for no effect and ±100 for the full control effect; nearly all actives have a fitted effect of over 60% in size
Target sequence (P51450 whole entry, looked up, the tested form may be a part): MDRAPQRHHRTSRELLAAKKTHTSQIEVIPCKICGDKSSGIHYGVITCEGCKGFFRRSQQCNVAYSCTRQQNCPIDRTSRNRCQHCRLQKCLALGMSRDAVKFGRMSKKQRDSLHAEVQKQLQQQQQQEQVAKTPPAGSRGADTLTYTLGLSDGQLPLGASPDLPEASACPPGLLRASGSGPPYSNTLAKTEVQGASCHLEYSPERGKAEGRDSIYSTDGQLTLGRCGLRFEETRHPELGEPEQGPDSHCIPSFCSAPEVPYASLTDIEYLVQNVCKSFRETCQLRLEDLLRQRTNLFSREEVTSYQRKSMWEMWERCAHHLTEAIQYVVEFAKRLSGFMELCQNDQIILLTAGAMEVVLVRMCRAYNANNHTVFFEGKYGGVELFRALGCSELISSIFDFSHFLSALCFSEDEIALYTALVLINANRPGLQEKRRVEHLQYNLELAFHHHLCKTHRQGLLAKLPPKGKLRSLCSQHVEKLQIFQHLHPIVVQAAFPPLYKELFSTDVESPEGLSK
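Using a luciferase readout, inhibitors were identified by reduced reporter activity in Drosophila cells coexpressing a copper-inducible Gal4–ROR gamma fusion and UAS-driven Photinus luciferase, incubated 20 hr after 700 uM copper sulfate.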
BCR signal inh – qHTS Assay to Find Inhibitors of Chronic Active B-Cell Receptor Signaling | ABC-DLBCL IkBa-CBG/CBR reporter, luminescence ratio, 4 h | Potency, µM (doses to about 46.1 µM), inactives show at the top dose activity change, negative = inhibition, usual class: inhibitors | actives 0.05% (n = 340,000) | AID 493014, 2011; active = well fitted inhibition curve with a large enough effect in the signal ratio, with a control signal flat, not every such curve was filed as active; inconclusive = small, poorly fitted or top-dose-only effect, or effect the other way, or a change in a side signal; the % refers to the signal ratio;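 note: potency is the fitted concentration of half-maximal effect; plate controls were basal doxycycline-induced cells for no effect and cells given 10 µM MG132 for full effect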
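TMD8 ABC-DLBCL cells carrying doxycycline-inducible green luciferase fused to IkappaBalpha plus unfused red luciferase were exposed to compounds (up to 46 uM) for 4 hrs at 37C. Activity came from the overlap-corrected green/red luminescence ratio.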
SW480 rerep – A quantitative high throughput screen for small molecules that induce DNA re-replication in SW480 colon adenocarcinoma cells; SW480 DNA re-replication, Hoechst DNA content imaging, 48 h; Potency, µM (highest dose often 46.1 µM), inactives show at the highest dose re-replication activation, hits mostly activators; actives 1.8% (n = 340,000); note: potency is the fitted concentration of half-maximal effect; % of control where 0% means no effect; nearly all actives have a fitted effect of over 55% in size
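Compounds, transferred as 23 nL by pin tool, were incubated with cells for 48 hr; DNA content per nucleus was then quantified by Hoechst staining and fluorescence plate imaging.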
Numbers without * were called inactive; ? = inconclusive; nt = no result shown; [ ] = remark or other dose. Rows were chosen to be rich in hits. Some 8.3% of all compounds tested hit in one or more screens of this group. Unless noted, calls come from the whole dose curve; as a rule, active = well fitted curve in the direction sought with a large enough effect; inconclusive = small, poorly fitted or top-dose-only effect, or another doubt; inactive = no such curve, though single readings can be large; an effect the other way counts as inactive or inconclusive.

SMILES	MCF10A rereplic	Gal4-VP16 FLuc	Giardia killer	RORgamma inh	BCR signal inh	SW480 rerep
Cc1cc(/C=N/NC(=O)c2cccc(F)c2)c(C)n1-c1ccccc1	18µM*	13µM*	4	5.6µM*	?	4%
CCNC(=S)N1CCN(Cc2ccccc2)CC1	-5%	2%	6	-8%	1%	-1%
Cc1nnc2n1N=C(c1ccc(F)cc1F)CS2	0%	nt	-11	nt	-1%	-1%
CCC(=O)Nc1cccc(-c2ccc(N3CCC(C)CC3)nn2)c1	11%	4µM*	-85*	2.5µM*	?	-2%
O=C(N/N=C/c1cccs1)c1ccc2nc[nH]c2c1	-2%	-4%	15	13%	?	1%
CCC(C)C(NC(=O)c1ccc(Cl)cc1)C(=O)Nc1cccnc1 (centres undefined)	2%	5%	0	4%	-1%	?
N#CCSc1n[nH]c2nc3c(c(=O)n12)C1(CCCC1)Cc1ccccc1-3	10µM*	-1%	-7	-14%	?	-3%
O=C(CCN1CCN(S(=O)(=O)c2cccc([N+](=O)[O-])c2)CC1)Nc1ccccc1F	0%	-9%	17	0%	?	-8%
C/C(=N\OC(=O)Nc1ccc(Cl)cc1)c1ccc(F)c(F)c1	?	4%	-16	20%	-11%	-7%
CCCn1c(=O)c(C(=O)NCCc2ccc(OC)cc2)c(O)c2ccccc21	?	13µM*	21	?	4%	2%
COc1ccccc1-c1cc(C(F)(F)F)c(C#N)c(=O)[nH]1	?	-1%	7	35%	-1%	20%
CC(=O)Oc1ccc2c3c(c(=O)oc2c1C)CCCC3	21µM*	7%	5	-3%	-1%	-63%
CCn1ncc(Cl)c1C(=O)Nc1cc(Cl)ccc1Cl	-6%	4%	-6	-21%	nt	12%
O=C(COC(=O)Cc1ccccc1F)Nc1ccc(F)cc1F	-1%	-3%	-8	-7%	0%	3%
Cc1ccc(-n2cc(CNCCN3CCOC3=O)c(-c3ccc(F)cc3)n2)cc1	15%	-11%	16	-5%	3%	-11%
COc1ccc(CNc2nc(-c3ccc(N(C)C)cc3)nc3ccccc23)c(OC)c1	nt	5µM*	nt	5µM*	nt	nt
COc1ccc(Sc2ccccc2CN(C)C)cc1OC	-3%	7%	-2	-22%	-3%	3%
COc1ccc(CCN(C(=O)c2snc(C(N)=O)c2N)C(C)C(=O)NC2CCCCC2)cc1OC (centres undefined)	-15%	3%	1	1%	?	10%
C=CCCCCCCCCc1nc(=S)[nH][nH]1	13%	-3%	-2	13µM*	-1%	-2%
COc1ccc2[nH]cc(CCNC(=S)NC3CCCC3)c2c1	3%	?	-13	10µM*	6%	-9%
Cn1cnc([N+](=O)[O-])c1Sc1nc(N)nc2c1ncn2C1CC(O)C(CO)O1 (centres undefined)	2.1µM*	nt	7	nt	nt	7.3µM*
O=c1c2ccccc2nnn1CSc1nc2ccccc2c(=O)n1CCCO	1%	-12%	-14	10µM*	6%	1%
Cc1cc(C)cc(-n2ncc3c2CCCC3NC(=O)CN2CCCC2=O)c1 (centres undefined)	8%	-3%	17	-6%	-1%	-8%
CCOc1ccccc1OCC(=O)NCc1ccco1	16µM*	-1%	23	-8%	1%	13%
Cc1cc(O)ccc1NC(=S)NC(=O)c1cncc(Br)c1	-1%	0.56µM*	-16	0.79µM*	?	0%
SMILES	MCF10A rereplic	Gal4-VP16 FLuc	Giardia killer	RORgamma inh	BCR signal inh	SW480 rerep
COc1ccc(CCC2CCNCC2)cc1	12%	-18%	?	-7%	4%	-2%
N#C/C(=C(/O)c1ccc(C(=O)c2ccccc2)cc1)c1nc2ccccc2[nH]1	22%	14%	-10	5%	3%	23µM*
COc1ccccc1NS(=O)(=O)c1cccc(C(=O)N/N=C/c2ccc(C)o2)c1	0%	14µM*	-3	11µM*	0%	5%
CCN(CC(=O)NCc1ccc(F)cc1)C(=O)c1cccnc1SC	5%	-11%	8	-18%	1%	-3%
Cc1cc(C(=O)N/N=C2\CCCc3ccccc32)c(C)o1	?	14%	-17	-11%	?	-12%
CC1=C(C(=O)OC(C)C)C(c2ccccc2)NC(=S)N1C (centres undefined)	-1%	?	9	14µM*	1%	?
CCC(C)c1ccc(NC(=S)NCCn2cc(Cl)cn2)cc1 (centres undefined)	1%	10µM*	-5	3.2µM*	-1%	-5%
CC(C)C[C@@H](CC(=O)N[C@@H](CCC(=O)O)CC(=O)O)NC(=O)[C@@H]1CCCC[C@H]1NC(=O)C[C@@H](NC(=O)C[C@H](Cc1ccccc1)NC(=O)[C@@H]1CCCC[C@H]1N)C(C)C	nt	8%	nt	3%	nt	nt
O=C1c2nccnc2C(=O)N1Cc1ccccc1	2%	nt	-9	nt	nt	-1%
CCCCCc1cc(=O)oc2c(C(CCN(CC)CC)c3ccc(OC)cc3)c(OC)cc(OC)c12 (centres undefined)	?	8.9µM*	-16	?	?	9%
Cc1cc(=O)oc2cc3c(cc12)OCCN3	8.2µM*	15%	-18	12%	-6%	?
CN(C)c1ccc(-c2nc(NCc3cccnc3)c3ccccc3n2)cc1	nt	14µM*	nt	?	nt	nt
Cc1ccc(C)c(SCC(=O)Nc2nnc(-c3ccccc3)o2)c1	19%	5µM*	7	2µM*	?	2%[9.22 µM]
Cc1ccc(S(=O)(=O)N2CCN(c3ncnc4sccc34)CC2)cc1	8%	5µM*	13	?	-12%	1%
COc1ccc(CCC(=O)NCc2ccc3c(c2)CCN3C(=O)c2cccc(C)c2)cc1	nt	nt	nt	nt	3%	nt
O=C(O)CCCNC(=O)CC1S/C(=N/N=C/c2ccccc2O)NC1=O (centres undefined)	?	-11%	-12	-22%	-1%	1%
CC(=O)N[C@H]1CSSC[C@@H](C(=O)N2CCC[C@H]2C(=O)N2CCC[C@H]2C(=O)N[C@@H](CCCCN)C(=O)N[C@@H](CC(=O)O)C(N)=O)NC(=O)CNC(=O)[C@H](Cc2c[nH]c3ccccc23)NC(=O)[C@H](CCCNC(=N)N)NC(=O)[C@@H](Cc2ccc(Cl)c(Cl)c2)NC(=O)[C@H](Cc2cnc[nH]2)NC(=O)[C@H](CCC(=O)O)NC1=O	nt	-4%	nt	8%	nt	nt
COc1ccc(/C(C)=N/NC(=O)CNC(=O)c2ccncc2)c(OC)c1	-3%	-7%	0	-15%	1%	27%
CC1CCCC(C)N1NC(=S)Nc1ccc(OC(F)F)cc1 (centres undefined)	0%	6.3µM*	24	3.2µM*	?	nt
COc1cc2c(cc1NC(=O)COC(=O)[C@@H](NC(=O)c1ccccc1F)C(C)C)oc1ccccc12	-1%	11µM*	-4	10µM*	17%	-14%
